High-throughput results deposited in PubChem by National Center for Advancing Translational Sciences (NCATS).
Shown are actives, neighbours in structure and some others; about 2.7% of the full set was active somewhere.
12-LOX inh: Primary qHTS assay for inhibitors of human arachidonate 12S-lipoxygenase (ALOX12): Round 2 | Polyunsaturated fatty acid lipoxygenase ALOX12 (Homo sapiens), P18054 | purified 12hLO, xylenol orange hydroperoxide absorbance | Potency, µM (highest dose often 108 µM), for the others: at the highest dose activity change, negative = inhibition, hits mostly inhibitors | actives 1.1% (n = 580,000) | AID 1671190, 2021; note: potency is the fitted concentration of half-maximal effect; % is set by controls: 0 for no effect and ±100 for the full control effect
Target sequence (P18054 whole entry, looked up): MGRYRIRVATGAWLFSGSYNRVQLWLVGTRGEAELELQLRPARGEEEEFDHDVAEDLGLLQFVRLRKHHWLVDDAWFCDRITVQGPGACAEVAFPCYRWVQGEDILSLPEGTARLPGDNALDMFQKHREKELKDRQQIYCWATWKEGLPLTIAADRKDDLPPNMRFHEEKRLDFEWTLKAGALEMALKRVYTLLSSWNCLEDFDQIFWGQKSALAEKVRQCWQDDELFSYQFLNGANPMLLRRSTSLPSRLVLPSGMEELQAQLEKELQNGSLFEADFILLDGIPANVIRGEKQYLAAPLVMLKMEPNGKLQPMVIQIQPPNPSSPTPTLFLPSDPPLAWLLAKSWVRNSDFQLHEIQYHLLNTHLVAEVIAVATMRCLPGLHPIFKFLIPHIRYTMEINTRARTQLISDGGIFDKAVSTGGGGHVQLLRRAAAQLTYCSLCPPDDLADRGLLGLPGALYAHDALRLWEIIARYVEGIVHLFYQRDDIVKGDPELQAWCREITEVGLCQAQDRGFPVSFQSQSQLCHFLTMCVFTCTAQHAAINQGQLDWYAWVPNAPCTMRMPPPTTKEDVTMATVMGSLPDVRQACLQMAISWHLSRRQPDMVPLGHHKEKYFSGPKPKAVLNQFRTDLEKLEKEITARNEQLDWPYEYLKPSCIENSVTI
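Purified human 12hLO (150 nM final) in 25 mM Hepes, 0.01% Triton X-100, pH 7.0 was preincubated 15 min at room temperature with compound. Then 40 uM arachidonic acid was added, 30 min. Hydroperoxide was read by Fe-XO absorbance ratio 573/405 nm.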
Nrf2 inh: Nrf2 qHTS screen for inhibitors; A549 ARE-Fluc reporter, luciferase luminescence, 18-24 h; Potency, µM (titrated, usually from 46 µM), for the others: at the highest dose activity change, negative = inhibition, most hits filed as inhibitors; actives 2.1% (n = 360,000); AID 504444, 2011; note: potency is the fitted concentration of half-maximal effect; % is set by controls: 0 for no effect and ±100 for the full control effect; nearly all actives have a fitted effect of over 60% in size
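Reporter: ARE-Fluc in A549. Exposure: 18-24 h, 37 °C, 5% CO2, 5% FBS OPTI-MEM. Readouts: fluorescent cytotoxicity (CellTiter-Fluor), then luminescent Nrf2 signal after BugLite.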
A549 viability: Nrf2 qHTS screen for inhibitors: counterscreen for cytotoxicity | A549 ARE-Fluc cells, CellTiter-Fluor viability, 18-24 h | Potency, µM (highest dose often 46 µM), for inactives: top-dose activity change, negative = cytotoxicity, most hits filed as inhibitors | actives 0.16% (n = 390,000); note: potency is the fitted concentration of half-maximal effect; % is set by controls: 0 for no effect and ±100 for the full control effect
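A549 ARE-Fluc cells in 5% FBS OPTI-MEM, 5000 cells/well, rested 2 h then exposed to compounds in concentration-response for 18-24 h at 37 °C. Viability by CellTiter-Fluor fluorescence (Ex 405/Em 525) after 30 min; luciferase luminescence (BugLite, 15 min, RT) read afterwards.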
Nrf2 ARE act: qHTS of Nrf2 Activators; AREc32 ARE-luciferase reporter (MCF7-derived line), luminescence, 24 h; Potency, µM (titrated, usually from 46.1 µM), without a hit: at the top dose activation, actives largely listed as activators; actives 0.31% (n = 410,000); AID 624171, 2012; note: potency is the fitted concentration of half-maximal effect; % of control where 0% means no effect; nearly all actives have a fitted effect of over 65% in size
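Each well held 1000 AREc32 cells, which were incubated with compound for 24 hr at 37 deg C after overnight attachment, and ARE reporter activity was quantified by firefly luciferase luminescence.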
ERG Ets-DNA blk: qHTS for Small Molecule Inhibitors of the ERG Ets/DNA interaction. Transcriptional regulator ERG (Homo sapiens), P11308. fluorescence polarization, His-ERG Ets domain / labelled DNA. Potency, µM (top dose mostly 76.9 µM), for inactives: top-dose FP activity, negative = inhibition, hits mostly inhibitors. actives 0.028% (n = 370,000). AID 624246, 2012; active = well fitted inhibition curve with a large enough effect in the polarisation, with a control signal flat; inconclusive = small, poorly fitted or top-dose-only effect, or effect the other way, or a change in a side signal; inactive = no such curve, though single readings can be large or run the other way; the % refers to the polarisation;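 note: polarization taken with two DNA probes labelled with fluorescein and Texas red; potency is the fitted concentration of half-maximal effect; % of control where 0% means no effect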
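His-tagged ERG Ets domain (1 uM in the protein solution; 300mM KCl, 50mM Tris-HCl, 1mM EDTA, 1mM DTT, pH 7.5) received compound, then a probe mix of 5 nM fluorescein-DNA and 100nM Texas-615-DNA. Fluorescence polarization was read for both dyes.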
LDHA block: qHTS assay for inhibitors of human lactate dehydrogenase | purified LDHA, NADH/diaphorase-resazurin fluorescence; stronger effect = lower value | activity change, % (values are at about 110 or 230 µM) | actives 0.15% (n = 480,000) | L-lactate dehydrogenase A chain (Homo sapiens), P00338; in the data active = activity change below about -30%; inconclusive = mostly about -25% to -30%;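 note: plate controls were DMSO wells for no effect and wells without enzyme for full effect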
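Enzyme activity of human lactate dehydrogenase 5 (2 nM; 0.06 mM NADH, 0.2 mM pyruvate, 5 min, RT) is measured via a resazurin/diaphorase fluorescence readout of residual NADH.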
Starred values were filed as active, the others as inactive; ? = inconclusive; . = not tested or not shown; ! = not active in a repeat; [ ] = another dose, or the depositor's remark. Unless noted, calls come from the whole dose curve; as a rule, active = well fitted curve in the direction sought with a large enough effect; inconclusive = small, poorly fitted or top-dose-only effect, or another doubt; inactive = no such curve, though single readings can be large; an effect the other way counts as inactive or inconclusive.

SMILES	12-LOX inh	Nrf2 inh	A549 viability	Nrf2 ARE act	ERG Ets-DNA blk	LDHA block
C/C(=N\Nc1cccc(Cl)c1)c1ccncc1	17.8µM*	18.0%	-0.2%	11.1%	7.5%	-7.6
COc1ccc(/C=C2\C(=O)ON=C2c2cccc([N+](=O)[O-])c2)cc1	31.6µM*	.	.	.	.	.
O=S1(=O)C=C(Sc2nc3cc(Cl)ccc3o2)c2ccccc21	.	?	?	8.91µM*	-3.6%	-4.6
O=C(COc1cc(O)c2c(=O)cc(-c3ccccc3)oc2c1)NCCCO	0.5%	.	.	.	.	-1.1
O=S(=O)(Nc1ccc(O)c2ccccc12)c1cccs1	31.6µM*	-25.2%	-19.4%	-3.1%	9.8%	28.4
COc1ccc(/C=C2/C(=O)ON=C2c2ccccc2)cc1OC	?	6.5%	-12.7%	-0.1%	-3.5%	-60.1*
CCOc1ccc2nc(N/C(N)=N/C(=S)Nc3ccc(OC)cc3)nc(C)c2c1	?	-7.0%	-19.0%	5.1%	0.0%	-9.6
COC(=O)c1ccc(C)c(NC(=O)Cc2cc(C)ccc2OC)c1	?	.	.	.	.	8.6
O=C(Nc1ccc(Cl)cc1)c1ccncc1	?	-14.4%	-6.8%	2.0%	2.9%	-5.7
CCCNc1ncnc2onc(C)c12	1.7%	0.0%	-1.2%	-1.1%	-7.3%	-0.8
Fc1ccc(F)c(-c2csc(NCc3ccco3)n2)c1	?	.	.	.	.	10.7
N#CC1=C2SCC(O)(c3ccccc3)N2C(=O)CC1c1ccccc1F (stereo not drawn)	0.0%	10.3µM*	-6.0%	5.1%	?	9.9
O=C(CSc1nc2ccccc2nc1N1CCCC1)NCc1ccc(F)cc1	-27.2%	.	.	.	.	-2.2
COc1ccc(C)cc1S(=O)(=O)N1CCCC(C(=O)N2CCN(c3ccccc3)CC2)C1 (stereo not drawn)	0.0%	25.9µM*	1.3%	-0.6%	3.1%	-3.3
O=C(O)c1ccccc1NS(=O)(=O)c1ccc(NN=Cc2ccccc2F)c([N+](=O)[O-])c1	?	-18.9%	-25.7%	-0.5%	-9.8%	-9.5
C=Cc1cccc(NC(=O)c2ccc(NC(=O)c3ccco3)cc2)c1	-23.3%	10.3µM*	0.2%	0.6%	-11.4%	-2.4
CCc1ccc(Cl)c(CC)c1NC(=O)C=C(C)C	5.7%	.	.	.	.	-22.3
CC(=O)C1=C(C)N(CC(C)C)C(=S)NC1c1ccc(Br)cc1 (stereo not drawn)	39.8µM*	.	.	.	.	.
COc1nc(-c2ccccc2)ccc1-c1noc(-c2ccco2)n1	20µM*	?	15.5%	20.4%	13.1%	-5.8
O=C(Nc1ccc2oc(=O)ccc2c1)c1ccc(-c2ccccc2[N+](=O)[O-])o1	?	?	-2.8%	4.1%	-0.2%	3.4
COC(=O)c1[nH]c2ccccc2c1NC(=O)CN1CCN(c2cccc(OC)c2)C(C)C1 (stereo not drawn)	2.5%	25.9µM*	-24.4%	1.7%	-10.8%	3.7
COCCNc1nc2c(c(=O)n(C)c(=O)n2C)n1Cc1c(F)cccc1Cl	-2.7%	18.4µM*	-7.1%	-1.1%	5.1%	-12.1
C/C(=N\Nc1ccc(Cl)cc1)c1ccncc1	?	?	-2.0%	18.3%	5.7%	-1.5
CCCn1c(NC(=S)Nc2ccccc2)nc2ccccc21	22.4µM*	5.7%	12.1%	9.3%[9.22 µM]	-2.2%	-5.5
COc1ccc(OCc2cc(C(=O)NCCN3CCCC(O)C3)no2)c(Cl)c1 (stereo not drawn)	323.1%	4.2%	6.5%	-0.4%	-5.2%	-3.5
SMILES	12-LOX inh	Nrf2 inh	A549 viability	Nrf2 ARE act	ERG Ets-DNA blk	LDHA block
O=C(Nc1ccccc1)c1ccc(Cl)c(S(=O)(=O)Nc2ccccc2)c1	-6.5%	?	-11.4%	11.2%	2.1%	-1.1
CN(CC(=O)NC(N)=O)C1CCCCCC1	-6.4%	.	.	.	.	-3.0
CCc1ccc(NS(=O)(=O)c2ccc3c(c2)C(C)(C)C(=O)N3)cc1	-12.9%	.	.	.	.	-1.5
Cc1onc(-c2ccccc2Cl)c1C(=O)NCCn1c(C)cc2ccccc21	.	-12.0%	3.8%	-0.3%	31.6µM*	-1.7
CC[C@H](NC(=O)[C@@H](Cc1ccccc1)NC(=O)[C@H]1O[C@@H](n2ccc(=O)[nH]c2=O)[C@H](O)[C@@H]1O)c1ccccc1	-12.3%	.	.	.	.	.
CCc1ccc2ncc(S(=O)(=O)c3ccc(C)c(C)c3)c(N3CCCC3)c2c1	0.1%	23.1µM*	-11.0%	6.4%	1.9%	2.9
COc1cc(/C=C/c2nc(C#N)c(NCc3ccco3)o2)cc(OC)c1OC	-27.9%	.	.	.	.	9.9
Cc1ccc(NC(=O)N/C=C/c2ccco2)c(C)c1	?	14.7%	4.2%	-0.3%	1.7%	-2.5
CC(=O)NC1C(=O)N(CCN2CCOCC2)c2ccc(F)cc21 (stereo not drawn)	39.8µM*	-11.9%	1.8%	-0.8%	-2.3%	2.4
COc1ccc(/C=C2\SC(=S)N(CCCC(=O)NNC(=O)c3ccccc3O)C2=O)cc1	-27.2%	13µM*	-8.4%	-2.8%	4.1%	-7.6
Cc1cc(C)c(C#N)c(SCc2cc(=O)oc3cc(O)c(Cl)cc23)n1	-24.2%	.	.	.	.	-21.0
COc1cccc(-c2cc(=O)[nH]c(Nc3nc(C)c4ccccc4n3)n2)c1	28.6%	.	.	.	.	-1.0
Cc1ccc(NC(=O)NC(C)c2c(-n3cccc3)sc(C)c2C)cc1F (stereo not drawn)	-28.8%	23.1µM*	?	-0.1%	-5.6%	-4.0
CC(C)N1CC(C(=O)Nc2nc3c(s2)CCC3)CC1=O (stereo not drawn)	?	.	.	.	.	-5.9
Cc1ccc(NC(=S)N/C(=N/S(=O)(=O)c2ccccc2)c2ccccc2)cc1	35.5µM*!	?	1.3%	3.3%	5.0%	-6.5
CC(C)c1ccc(NC(=S)NN2C(C)CCCC2C)cc1 (stereo not drawn)	28.2µM*	-15.6%	9.4%	-0.5%	-2.5%	-8.6
Cc1ccccc1C(=O)NC(=S)NCCC1=CCCCC1	22.4µM*	?	3.1%	-0.1%	5.9%	-4.8
CC(=O)NCCNC(=O)c1cc(C)nc2ccc(C)cc12	?	.	.	.	.	-4.3
Cc1cc(C)c2c(CN3CCN(c4ccc(F)cc4)CC3)cc(=O)oc2c1	?	.	.	.	.	-17.4
CCOC(=O)C1=C(CNc2ccc(C)c(Cl)c2)NC(=O)NC1c1ccc(Cl)cc1 (stereo not drawn)	8.91µM*	.	.	.	.	-3.1
COC(=O)C1=C(C)N(Cc2ccc(Cl)cc2)C(=S)NC1c1ccccc1 (stereo not drawn)	39.8µM*	.	.	.	.	.
